In PubChem BioAssay (Tox21):
Inconclusive results are not listed. A call without a number means that no potency is given here. Activity calls are given as the source filed them. Calls follow the shape of the dose curve; as a rule, active = well fitted inhibition curve with a large enough effect in the signal ratio in the repeat runs (not every such curve was filed as active); inconclusive = weak or mixed curves, or effect the other way; inactive = flat fitted curve, though single readings scatter; the % refers to the signal ratio.

Test: cAMP Responsive Elements (CRE) small molecule antagonists, cell-based qHTS assay (AID 1963591)
Details: CRE-bla HEK293T, beta-lactamase FRET ratio; series mostly up to 92.4 µM; activity change, negative = inhibition: at the top concentration
Source text: U.S. Tox21 Program National Center for Advancing Translational Sciences [NCATS] Division of Preclinical Innovation [DPI] U.S. Environmental Protection Agency [EPA] National Institutes of Environmental Health Sciences [NIEHS] National Toxicology Program [NTP] U.S. Food and Drug Administration [FDA] Tox21 Assay Overview: CREB (cyclic-AMP Responsive Element Binding Protein) is a cellular transcription factor. It binds to certain DNA sequences called cAMP Responsive Elements (CRE) and regulates the transcription of the genes. […] This cell line can be used to find agonists/antagonists of the cyclic AMP signaling pathway. The activation of the report gene under culture conditions can be detected by fluorescence intensity. This cell line has been used to screen the Tox21 10K compound library to […].
Tox21 Assay Protocol Summary: CRE-bla Hek 293T cells were suspended in assay medium (DMEM containing 10% dialyzed FBS, 0.1 mM NEAA, 1 mM sodium pyruvate and 25 mM HEPES) and dispensed at 2,000 cells/4 uL /well into 1536-well black wall/clear bottom plates using a Multidrop Combi (ThermoFisher Scientific, Waltham, MA) dispenser. After the assay plates were incubated at 37 C/5% CO2 for 18 hrs, 23 nL of compounds dissolved in DMSO, positive controls or DMSO only was transferred to the assay plate by a pintool workstation (Kalypsys, San Diego, CA), followed by addition of 1 […] uL of 1.25uM NKH477 (0.25 uM as final concentration) in assay medium using a Flying Reagent Dispenser (Aurora Discovery, San Diego, CA). The plates were incubated at 37 C and 5% CO2 for 3 hrs. Then 1 uL of LiveBLAzer B/G FRET substrate (Invitrogen, Carlsbad, CA) was added to each well using Bioraptr Flying Reagent Dispenser (FRD, Aurora Discovery, San Diego, CA). The plates were incubated at room temperature for 2 h.

SMILES | Potency | activity change, negative = inhibition
C=C(C)CC(C)(C)C | inactive | –
C[C@]12CC[C@@H]3c4ccc(O)cc4CC[C@H]3[C@@H]1C[C@@H](O)[C@@H]2O | inactive | –
Cc1cc(=O)[nH]c(=S)[nH]1 | inactive | –
CC(O)CC(C)(C)O (stereo not given) | inactive | –
COc1ccc([C@@H]2CC(=O)c3c(O)cc(O[C@@H]4O[C@H](CO[C@@H]5O[C@@H](C)[C@H](O)[C@@H](O)[C@H]5O)[C@@H](O)[C@H](O)[C@H]4O)cc3O2)cc1OC | – | 8.95% (inactive)
CC(O)CO (stereo not given) | inactive | –
CCCCC/C=C\C/C=C\CCCCCCCC(=O)OC | – | 6.45% (inactive)
COCC(=O)O | – | 9.76% (inactive)
CS(=O)(=O)c1ccc([C@@H](O)[C@@H](CO)NC(=O)C(Cl)Cl)cc1 | inactive | –
Cc1[nH]c(=O)c(C#N)cc1-c1ccncc1 | – | 12.4% [at 42.4 µM] (inactive)
CCCCCCC(C)(C)S | inactive | –
C=CC(=O)OCCC(=O)O | inactive | –
C[C@]12C=CC(=O)C=C1CC[C@@H]1[C@@H]2[C@@H](O)C[C@@]2(C)[C@H]1CC[C@]2(O)C(=O)CO | inactive | –
CC1=CCC2CC1C2(C)C (stereo not given) | inactive | –
COc1ccc(CN(CCN(C)C)c2ccccn2)cc1 | inactive | –
CNC[C@H](O)[C@@H](O)[C@H](O)[C@H](O)CO | inactive | –
Brc1ccc(Oc2ccc(Br)cc2)cc1 | – | 3.37% (inactive)
NS(=O)(=O)c1cc2c(cc1Cl)NCNS2(=O)=O | inactive | –
O=C1C(c2[nH]c3ccccc3c2O)=Nc2ccccc21 | inactive | –
Cc1ccc(Cl)cc1 | inactive | –

SMILES | Potency | activity change, negative = inhibition
Nc1ncnc2nc[nH]c12 | inactive | –
Nc1ccc(O)c(C(=O)O)c1 | inactive | –
NC(=O)/N=N/C(N)=O | inactive | –
CCC(Cc1c(I)cc(I)c(N)c1I)C(=O)O (stereo not given) | – | 9.75% [at 42.4 µM] (inactive)
NNc1ccc(C(=O)O)cc1 | inactive | –
COC(=O)c1ccc(C=O)cc1 | inactive | –
CC1(C)OC(=O)NC1=O | – | -10.4% (inactive)
CCCCCCCCC(=O)O | inactive | –
CCC(O)OCCCOC (stereo not given) | inactive | –
O=C1O[C@H]([C@H](O)CO)C(O)=C1O | inactive | –
CCCCC(CC)COC(=O)/C=C/c1ccc(OC)cc1 (stereo not given) | inactive | –
NC(N)=Nc1nc(CSCC/C(N)=N/S(N)(=O)=O)cs1 | inactive | –
c1ccc2[nH]ccc2c1 | inactive | –
C[Si](C)(C)N[Si](C)(C)C | inactive | –
CCN(CC)C(=O)c1cccc(C)c1 | inactive | –
COc1ccccc1[N+](=O)[O-] | inactive | –
O=C(Cl)c1c(Cl)c(Cl)c(C(=O)Cl)c(Cl)c1Cl | inactive | –
CN(C)C=O | inactive | –
CC1=CC(=O)CC(C)(C)C1 | – | -10.1% (inactive)
Cc1cccc(O)c1 | inactive | –
